JMJD2A Tudor inh: JMJD2A Tudor domain (human) inhibition. AID 504339. actives 4.4% (n = 390,000). AlphaScreen JMJD2A-Tudor / H3K4me3 peptide binding. Potency, µM (titrated, usually from 114 µM), inactives show at the highest dose activity change, negative = inhibition, most hits filed as inhibitors; also: potency is read from the fitted curve at half-maximal effect; % is scaled to controls: 0 for no effect and ±100 for the full control effect; nearly all actives have a fitted effect of over 50% in size
Target sequence (O75164 whole entry, looked up, the tested form may be a part): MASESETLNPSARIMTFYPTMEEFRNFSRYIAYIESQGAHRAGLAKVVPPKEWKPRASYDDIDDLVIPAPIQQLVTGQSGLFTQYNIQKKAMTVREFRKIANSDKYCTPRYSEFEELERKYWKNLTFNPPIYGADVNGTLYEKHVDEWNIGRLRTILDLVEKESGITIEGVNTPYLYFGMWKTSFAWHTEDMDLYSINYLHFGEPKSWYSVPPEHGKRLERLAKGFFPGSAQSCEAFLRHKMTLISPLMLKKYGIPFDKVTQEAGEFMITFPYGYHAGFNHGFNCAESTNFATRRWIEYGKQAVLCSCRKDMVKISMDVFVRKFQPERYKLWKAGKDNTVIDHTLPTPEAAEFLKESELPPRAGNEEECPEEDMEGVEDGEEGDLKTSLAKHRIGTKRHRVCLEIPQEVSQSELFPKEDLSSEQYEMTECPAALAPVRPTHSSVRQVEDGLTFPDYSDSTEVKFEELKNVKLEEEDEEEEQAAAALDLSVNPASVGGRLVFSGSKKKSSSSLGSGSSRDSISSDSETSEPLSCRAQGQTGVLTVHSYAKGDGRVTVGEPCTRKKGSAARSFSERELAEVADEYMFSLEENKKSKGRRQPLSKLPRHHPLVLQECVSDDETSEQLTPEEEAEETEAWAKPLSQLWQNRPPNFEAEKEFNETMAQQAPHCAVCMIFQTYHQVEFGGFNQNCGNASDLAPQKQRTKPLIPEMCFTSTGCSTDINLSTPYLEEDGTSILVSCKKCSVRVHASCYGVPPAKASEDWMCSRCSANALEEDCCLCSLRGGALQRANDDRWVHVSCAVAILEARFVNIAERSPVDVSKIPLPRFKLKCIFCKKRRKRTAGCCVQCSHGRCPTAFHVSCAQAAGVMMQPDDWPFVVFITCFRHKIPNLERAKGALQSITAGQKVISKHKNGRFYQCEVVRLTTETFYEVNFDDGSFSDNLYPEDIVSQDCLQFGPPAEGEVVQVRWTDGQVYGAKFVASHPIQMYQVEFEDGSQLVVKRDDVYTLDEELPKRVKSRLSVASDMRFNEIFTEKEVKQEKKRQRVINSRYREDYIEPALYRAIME
CtBP-E1A inh: blocks the CtBP interaction with E1A; AlphaScreen GST-E1A/His-CtBP binding, 1536-well; hits give low values; activity change, % (test concentration not listed); actives 0.49% (n = 340,000); in the data active = activity change below about -65%; inconclusive = mostly about -30% to -63%; also: % is scaled to controls: 0 for no effect and ±100 for the full control effect
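GST-E1A and His-tagged CtBP (125 nM each as 5X stock) were preincubated with pin-transferred compound for 2 h at 37 °C in the dark, then glutathione donor and nickel acceptor beads were added for 1 h before AlphaScreen reading.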
Six1-Eya2 inh: Six1/Eya2 interaction inhibition | AID 651725 | Q15475+O00167 | activity change, % (concentration not given with the values) | actives 0.56% (n = 360,000) | AlphaScreen GST-Six1/His-Eya2 binding, biochemical; hits give low values; in the data active = activity change below about -65%; inconclusive = mostly about -30% to -63%; also: % is scaled to controls: 0 for no effect and ±100 for the full control effect
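Compounds are tested against tagged Six1 and Eya2 proteins bridged by glutathione donor and nickel acceptor beads; after a one-hour incubation at 37 °C without light, AlphaScreen emission is recorded.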
TDP1 inh: inhibitors of human tyrosyl-DNA phosphodiesterase TDP1; Q9NUW8; recombinant TDP1, AlphaScreen DNA substrate cleavage; Potency, µM (doses to about 130 µM), inactives show top-dose activity change, negative = inhibition, most hits filed as inhibitors; actives 0.28% (n = 350,000); also: potency is read from the fitted curve at half-maximal effect; % is scaled to controls: 0 for no effect and ±100 for the full control effect; nearly all actives have a fitted effect of over 40% in size
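Enzyme-compound mixtures sat 15 min at room temperature, followed by a 5 min reaction with 15 nM final substrate and 10 min with AlphaScreen beads. Recombinant human Tdp1 was used at 1 nM final.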
BAZ2B inh: inhibitors of human BAZ2B bromodomain; AID 504333; Q9UIF8; actives 4.4% (n = 360,000); AlphaScreen BAZ2B-H3K14Ac peptide displacement; Potency, µM (series often up to 114 µM), for inactives: at the top dose activity change, negative = inhibition, usual class: inhibitors; also: potency is read from the fitted curve at half-maximal effect; % is scaled to controls: 0 for no effect and ±100 for the full control effect; nearly all actives have a fitted effect of over 60% in size
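Multi-concentration screen (max 110 uM) measuring displacement of acetylated histone H3 peptide from BAZ2B by AlphaScreen, using 50 nM protein, 50 nM peptide and 10 ug/mL streptavidin donor plus Ni-chelate acceptor beads.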
HP1b chromo inh: blocks HP1-beta chromodomain binding to methylated histone tails | P83916 | AlphaScreen HP1-beta / biotin-H3K9me3 peptide binding | Potency, µM (top dose mostly 114 µM), for the others: at the highest dose activity change, negative = inhibition, actives largely listed as inhibitors | actives 0.56% (n = 390,000) | AID 540317; also: potency is read from the fitted curve at half-maximal effect; nearly all actives have a fitted effect of over 70% in size
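AlphaScreen: HP1-beta (50 nM) preformed 30 min with biotin-H3(1-18)K9me3 peptide (50 nM) in PBS pH 7.4, 0.01% Tween-20. Compound added for 30 min at RT, then streptavidin donor/nickel chelate acceptor beads (10 ug/mL) for 30 min.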
An asterisk follows results filed as active; ? = inconclusive; · = no result shown; [ ] = another dose, or the depositor's remark. Shown are actives, neighbours in structure and some others; about 5.3% of the full set was active somewhere. Unless noted, calls follow the shape of the dose curve; as a rule, active = well fitted inhibition curve with a large enough effect; inconclusive = small, poorly fitted or top-dose-only effect; inactive = no such curve, though single readings can be large or run the other way.

SMILES | JMJD2A Tudor inh | CtBP-E1A inh | Six1-Eya2 inh | TDP1 inh | BAZ2B inh | HP1b chromo inh
O=S(=O)(c1ccc2c(c1)OCCO2)C1CCN(S(=O)(=O)c2c(F)cccc2F)CC1 | -13.7% | · | · | -0.4% | · | ·
CC(C)c1cc(CNC(=O)c2ccc(OC3CCN(Cc4ccccn4)CC3)cc2)on1 | 44.7µM* | -2.9 | -8.6 | 4.0% | 56.2µM* | 1.6%
COc1ccc(OC)c(CCNC(=O)c2c3c(nc4ccccc24)C(=O)N(C2CCCCC2)C3)c1 | ? | · | · | 9.7% | -34.3% | ?
COc1ccccc1N1CCN(Cc2cc(COC(C)C)c3cccnc3c2O)CC1 | 22.4µM* | · | · | 7.6% | 3.98µM* | 11.8%
CCNc1nc(SC(C)C(=O)OC)nc(N(C)C)n1 (stereo unspecified) | -1.4% | 6.5 | 5.4 | -2.6% | -0.1% | 31.6%
C#CCOCCOCCOCCNc1nc(N2CCN(C(=O)C([C@@H](C)CC)n3cc(C(N)CC(C)C)nn3)CC2)nc(N2CCN(C(=O)[C@H](CCC(=O)O)n3cc(C(N)[C@H](C)CC)nn3)CC2)n1 (stereo partly specified) | 70.8µM* | -5.7 | -2.7 | 1.3% | ? | 31.8%
S=C(Cc1cccnc1)N1CCOCC1 | 79.4µM* | -6.8 | 10.4 | 1.2% | 2.1% | ?
COc1ccc(OC)c2c1C(=O)c1ccccc1C2=O | -12.1% | ? | ? | · | -1.1% | 12.3%
COC(=O)C1=C(C)NC(=O)/C1=C\c1cc(C)n(-c2cccc(C)c2)c1C | 44.7µM* | -2.1 | -5.4 | 9.8% | 39.8µM* | 20µM*
Cc1ccc(-c2nc(CCN3C(=O)c4ccccc4C3=O)cs2)cc1 | 17.8% | 15.7 | 12.5 | -3.9% | 30.4% | 97.2%
CC(C)(C)c1ccc(C(=O)NCC(c2ccco2)S(=O)(=O)c2ccccc2)cc1 (stereo unspecified) | -17.5% | · | · | 2.7% | -1.4% | 20.9%[57 µM]
C#CCOCCOCCOCCNc1nc(N2CCOCC2)nc(N2CCN(C(=O)[C@H](Cc3cc4ccccc4[nH]3)n3cc([C@@H](N)CC(C)C)nn3)CC2)n1 | ? | -0.5 | -0.4 | 3.8% | -33.8% | -8.9%
CCN(CC)S(=O)(=O)c1ccc(OC)c(NC(=O)Cc2cccs2)c1 | 50.1µM* | 1.4 | -14.4 | -7.2% | 50.1µM* | ?
O=C(O)c1ccccc1Nc1cccc(OCc2ccc3ccccc3n2)c1 | ? | 4.1 | 1.5 | 6.1%[56.1 µM] | 44.7µM* | -6.2%
COc1cccc(NC(=O)Cn2c(=O)n(Cc3ccco3)c(=O)c3cc(OC)c(OC)cc32)c1 | -8.9% | · | · | 2.5% | -4.9% | 40.1%
Cc1ccc2c(=O)cc(C(=O)N(Cc3ccc(C(C)(C)C)cc3)C3CCS(=O)(=O)C3)oc2c1 (stereo unspecified) | -19.8% | · | · | 7.4% | -27.4% | 52.1%
COc1ccccc1CN1CCN(S(=O)(=O)c2ccccc2)CC1 | 39.8µM* | 0.9 | -2.2 | -4.7% | 31.6µM* | ?
CN(C)CCN(C(=O)c1ccccc1Cl)c1nc2c(Cl)cccc2s1 | 25.1µM* | ? | ? | 2.6% | -64.5% | ?
COc1cc(CC2COC(c3ccc(O)c(OC)c3)C2COC(C)=O)ccc1O (stereo unspecified) | 50.1µM* | -20.9 | -18.1 | · | 39.8µM* | ?
O=C(CSc1nc(=O)n(Cc2ccco2)c2c1CCC2)NCc1ccccc1 | -15.6% | · | · | 5.2% | -6.5% | 4.2%
COc1cc(CN2CCc3ccccc3C2)ccc1O | 20µM* | · | 6.2 | -2.4% | 50.1µM* | ?
CCN1C(=O)/C(=C2/C=CC=CN2C)OC1=S | -17.9% | 0.1 | -3.4 | 7.2% | -2.4% | -6.2%
O=[N+]([O-])c1cc([N+](=O)[O-])c2nonc2c1Nc1ccc(O)cc1 | 50.1µM* | · | 4.3 | 7.5% | ? | ?
COc1cc([N+](=O)[O-])cc(/C=N/NC(=O)CSc2ccccn2)c1O | 79.4µM* | -91.0* | -81.6* | 9.0% | ? | 24.9%
Clc1ccc(CO/N=C2\CCCc3nonc32)cc1 | 70.8µM* | 3.8 | 43.8 | -5.3% | 143.6% | 81.4%
SMILES | JMJD2A Tudor inh | CtBP-E1A inh | Six1-Eya2 inh | TDP1 inh | BAZ2B inh | HP1b chromo inh
CC(=O)c1cc(-c2ccccc2)n(CC(=O)N2CCC(C)CC2)c1C | -11.1% | -18.4 | -23.7 | 7.7% | 50.1µM* | 0.3%
COc1ccccc1N1CCN(c2cc(C)nc3c(-c4ccc(Cl)cc4)c(C)nn23)CC1 | -16.7% | · | · | 3.8% | 3.1% | -4.2%
Cc1cc(C)n(/N=C/c2c[nH]c3ccccc23)c(=O)c1 | -16.7% | 11.1 | 5.9 | -2.1% | 15.0% | 19.2%
COc1cccc(N2CCN(C(=O)c3nc(-c4ccc(Cl)cc4)n4c3CCCCC4)CC2)c1 | 39.8µM* | · | · | 13.7% | 28.2µM* | ?
Nc1cccc2c(=O)[nH]ccc12 | · | · | · | 16.7% | · | ·
COCCCNCCCOc1ccc(C)cc1Br | 3.55µM* | 7.2 | 5.7 | -9.5% | 50.1µM* | 8.2%
COc1ccc(CN2CCN(Cc3ccc(C(F)(F)F)cc3)CC2)c(OC)c1 | 5.62µM* | · | -22.8 | · | 25.1µM* | ?
Cc1ccc(-n2c3nc(=O)[nH]c(=O)c-3cc3c(C)nn(-c4ccccc4)c32)cc1Cl | 3.3% | · | · | 0.0% | · | 51.0%
Cc1ccc(C(=O)N2CCN(c3ccc(F)cc3)CC2)cc1NC(=O)c1nsc2ccccc12 | -34.7% | · | · | 5.4% | -17.4% | 3.8%[57 µM]
CCOc1ccccc1CNC(=O)CN1C(=O)c2cccnc2Oc2ccc(C)cc21 | -21.5% | · | · | 2.5% | 11.3% | 55.6%
Cn1nnc(NC(=S)NC(=O)Cc2ccccc2)n1 | 22.4µM* | 2.8 | 4.8 | 3.6% | 35.5µM* | 79.4µM*
CC(C)(C)c1ccc(OCCNC(=O)c2ncn[nH]2)cc1 | 4.6% | -65.9* | -66.9* | 7.0% | 11.2µM* | 34.2%
CCN(Cc1ccccc1)Cc1c(F)cccc1F | 20µM* | 13.5 | 14.2 | -2.1% | · | ?
Cc1ccc(CNC(=O)c2ccc3c(c2)N(Cc2ccccc2Cl)C(=O)CS3)cc1 | 8.2% | · | · | -2.9% | -0.5% | 23.9%
COc1ccc(S(=O)(=O)NCc2ccccn2)cc1NC(=O)c1ccccc1 | -2.8% | -0.2 | -5.4 | 10.9% | -23.9% | 7.5%
CCc1nnc(NC(=O)CN2CCN(c3ccccc3OC)CC2)s1 | 56.2µM* | 5.4 | 5.5 | 3.9% | 17.5% | ?
O=C(NCCc1ccc(Cl)cc1)c1cnc2sc(N3CCOCC3)nn2c1=O | -12.7% | · | · | 0.0% | -2.7% | 7.6%
Cc1ccc(NC(=O)CN(C)C(=O)COc2cccc3cccnc23)cc1 | ? | ? | ? | -0.6% | 50.1µM* | 2.9%
CCC(=O)/C=C1/Sc2ccc(OC)cc2N1CCO | ? | -1.7 | -13.8 | -3.6% | -1.3% | -21.0%
Cc1ccc2c(c1)-c1c(c(C(=O)N3CCN(c4cc(Cl)ccc4C)CC3)nn1C)CS2 | -13.9% | · | · | 11.2% | -17.2% | -3.9%
Cc1ccc(C(=O)N/N=C/c2cc(Br)ccc2O)cn1 | 56.2µM* | -90.8* | -89.3* | · | 7.94µM* | 12.3%
COc1ccccc1OCCCCN1CCC(C)CC1 | 12.6µM* | -0.1 | 1.4 | · | ? | ?

Screening data: PubChem, National Center for Advancing Translational Sciences (NCATS)
